Bioassay records (PubChem)
Sampled rows, rich in hits. Any-hit rate of the full collection: about 10%.
GPT2 inhibitor = inhibitors of human GPT2 alanine aminotransferase; 100,000 tested, 0.25% active; Q8TD30; Recombinant GPT2, coupled pyruvate oxidase/HRP Amplex Red fluorescence; Potency, µM (top dose mostly 57.7 µM), for inactives: at the top dose activity change, negative = inhibition, hits mostly inhibitors; AID 1671188; also: % is scaled to controls: 0 for no effect and ±100 for the full control effect; nearly all actives have a fitted effect of over 60% in size
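GPT2 10ng/uL, a-KG 250uM, L-Ala 2mM, HEPES pH7.5 + 0.0001% Tween; 30 min RT. Then Amplex mix (PO/HRP/ThPP), 30 min RT dark, fluorescence. AOA 50uM used as positive control.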
hNpr1 antagonist = human Npr1 receptor antagonism. HEK293 hNpr1 GloSensor cGMP, ANP-stimulated luminescence. AID 1347048. 76,000 tested, 1.6% active. P16066. Potency, µM (titrated, usually from 46.3 µM), for inactives: at the highest dose activity change, negative = inhibition, usual class: inhibitors; calls by dose curve; also: % is scaled to controls: 0 for no effect and ±100 for the full control effect; nearly all actives have a fitted effect of over 60% in size
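Compound pre-incubated 30 min at room temperature on GloSensor-loaded HEK293 cells stably carrying hNpr1 and the pGS-40F cGMP biosensor. Stimulation uses hNppA at 0.1 nM final; luminescence is taken at baseline and 20 min post-agonist.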
FLuc inh = blocks purified firefly luciferase enzyme activity; P08659; purified P. pyralis luciferase, luminescence, biochemical; Potency, µM (highest dose often 115 µM), most hits filed as inhibitors; 76,000 tested, 2.5% active; AID 1347043; also: % is scaled to controls: 0 for no effect and ±100 for the full control effect; nearly all actives have a fitted effect of over 65% in size
Target sequence (P08659 whole entry, looked up): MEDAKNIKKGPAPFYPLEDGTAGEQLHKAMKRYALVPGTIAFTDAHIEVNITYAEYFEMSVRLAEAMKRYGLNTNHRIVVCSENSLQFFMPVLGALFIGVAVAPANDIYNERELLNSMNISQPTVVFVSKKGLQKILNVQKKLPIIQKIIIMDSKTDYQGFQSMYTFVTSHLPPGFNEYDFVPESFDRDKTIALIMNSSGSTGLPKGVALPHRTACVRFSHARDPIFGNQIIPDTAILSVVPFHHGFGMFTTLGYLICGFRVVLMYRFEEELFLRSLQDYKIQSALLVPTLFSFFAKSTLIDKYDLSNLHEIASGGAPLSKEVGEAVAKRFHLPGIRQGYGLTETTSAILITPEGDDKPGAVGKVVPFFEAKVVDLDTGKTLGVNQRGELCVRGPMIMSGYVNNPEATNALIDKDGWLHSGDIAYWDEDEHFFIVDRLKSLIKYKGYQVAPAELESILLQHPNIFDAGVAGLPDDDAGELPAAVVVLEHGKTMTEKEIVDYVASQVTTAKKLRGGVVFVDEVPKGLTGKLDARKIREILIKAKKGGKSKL
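FLuc 10nM, D-luciferin 10uM, ATP 10uM, Mg acetate 10mM, Tris acetate pH 7.5, Tween/BSA; cpd qHTS; enzyme added last; CCD luminescence.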
3T3 cytotox = cytotoxic compounds in NIH 3T3 cells; NIH 3T3 viability, CellTiter-Glo ATP luminescence, 48-72 h; Potency, µM (series often up to 96.7 µM), for inactives: top-dose activity change, negative = cytotoxicity, hits mostly inhibitors; 94,000 tested, 4.3% active; also: % is scaled to controls: 0 for no effect and ±100 for the full control effect; nearly all actives have a fitted effect of over 55% in size
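Cytotoxicity was measured by CellTiter-Glo ATP luminescence after 48 or 72 h compound exposure at 37 °C. Mouse NIH 3T3 fibroblasts were seeded at 400 cells/well and dosed by 23 nL pin transfer.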
HEK293 tox = HEK 293 cell cytotoxicity | Potency, µM (titrated, usually from 115 µM), without a hit: at the highest dose activity change, negative = cytotoxicity, most hits filed as inhibitors | HEK 293 viability, ATP luminescence (CellTiter-Glo), 48-72 h | 94,000 tested, 6.6% active; also: % is scaled to controls: 0 for no effect and ±100 for the full control effect; nearly all actives have a fitted effect of over 60% in size
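250 HEK 293 cells/well; compound by pintool; incubated 48 or 72 hr at 37 degree Celsius; CellTiter-Glo added, 10 min RT, luminescence imaged.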
NPR1 antag cnf = confirmation of human Npr1 natriuretic peptide receptor antagonists; shares compounds with hNpr1 antagonist; HEK293 hNpr1 cGMP GloSensor luminescence, ANP-stimulated; Potency, µM (titrated, usually from 57.6 µM), inactives show at the top dose activity change, negative = inhibition, hits mostly inhibitors; 1,400 tested, 76% active; calls by dose curve; also: nearly all actives have a fitted effect of over 70% in size
Npr2 selectivity = hNpr2 antagonism, selectivity versus Npr1. 1,400 tested, 67% active. shares compounds with hNpr1 antagonist. HEK293 hNpr2 GloSensor cGMP luminescence, CNP-stimulated. Potency, µM (doses to about 57.6 µM), for inactives: at the top dose activity change, negative = inhibition, most hits filed as inhibitors; calls by dose curve; also: nearly all actives have a fitted effect of over 70% in size
FLuc inh counter = counter-screen for Npr1 antagonists: firefly luciferase inhibitors; purified FLuc enzyme, luminescence, Km substrate; Potency, µM (top dose mostly 57.6 µM), for the others: top-dose activity change, negative = inhibition, most hits filed as inhibitors; shares compounds with hNpr1 antagonist; 1,400 tested, 0.7% active; also: 0% is about no effect
GloSensor ctrl = counter-screen for Npr1 antagonists: GloSensor control cell line; shares compounds with hNpr1 antagonist; HEK293 GloSensor cGMP, SNP-stimulated, luminescence; Potency, µM (top dose mostly 57.6 µM), for inactives: top-dose activity change, negative = inhibition, most hits filed as inhibitors; 1,400 tested, 69% active; AID 1347051; calls by dose curve; also: % is scaled to controls: 0 for no effect and ±100 for the full control effect; nearly all actives have a fitted effect of over 70% in size
* marks the source's active call; other numbers are inactive results; i = inactive; ? = inconclusive; . = no result shown; [ ] = dose if it differs, or a comment. Unless noted, calls follow the shape of the dose curve; as a rule, active = well fitted curve in the direction sought with a large enough effect; inconclusive = small, poorly fitted or top-dose-only effect, or another doubt; inactive = no such curve, though single readings can be large; an effect the other way counts as inactive or inconclusive. Potency is read from the fitted curve at half-maximal effect.

SMILES | GPT2 inhibitor | hNpr1 antagonist | FLuc inh | 3T3 cytotox | HEK293 tox | NPR1 antag cnf | Npr2 selectivity | FLuc inh counter | GloSensor ctrl
COc1ccc(OC)c(CNC(=O)c2cccc3c2CCN3C(=O)c2ccc(F)cc2)c1 | -12.4% | ? | i | ? | ? | ? | ? | 3.7% | ?
COc1ccc(Cl)cc1-c1ccc2c(n1)CN(CCOc1ccccc1)C(=O)CO2 | -2.7%[88.5 µM] | 22.4µM* | i | ? | 100µM* | 35.3µM* | 35.3µM* | 0.6%[86.2 µM] | 31.4µM*
FC(F)(F)c1ccc(O[C@H]2COCCN(c3nc4ccccc4o3)C2)nc1 | 2.9%[88.5 µM] | 35.5µM* | i | ? | 100µM* | 39.6µM* | 35.3µM* | -0.5%[86.2 µM] | 35.3µM*
Cc1ccc2c(c1)nc1n2[C@@H](CNCc2ccccc2)COC1 | -5.0%[88.5 µM] | ? | i | 112µM* | ? | 35.3µM* | ? | -1.8%[86.2 µM] | ?
O=C(Nc1cccs1)O[C@H]1COCCN(c2nc3ccccc3o2)C1 | i | -1.3%[70.6 µM] | i | -20.1%[138 µM] | -3.1%[172 µM] | . | . | . | .
COc1ccc(-c2noc([C@@H]3C[C@@H](O)CN3Cc3ccc(C)cc3)n2)cc1 | -6.0%[88.5 µM] | -0.4%[70.6 µM] | ? | -9.4%[174 µM] | ? | . | . | . | .
Cc1nn2c(c1-c1cccnc1N1CCOCC1)N(CCc1ccccc1)CCC2 | i | 3.98µM* | i | ? | 25.1µM* | 35.3µM* | 31.4µM* | -6.0%[86.2 µM] | ?
Cc1ccc(NC(=O)N2CCCCCCNC(=O)[C@@H]3CCCC[C@@H]32)cc1C | 1.9% | 1.4% | i | -27.6% | 2.7% | . | . | . | .
O=C(Nc1ccc(Cl)cc1)N1Cc2[nH]cnc2C[C@H]1c1nc(-c2ccccc2)no1 | 2.9%[88.5 µM] | -21.8%[70.6 µM] | i | 31.6µM* | 79.4µM* | ? | ? | ? | -26.3%[86.2 µM]
C#CCNC(=O)c1cc(-c2ccc(Cl)cc2Cl)c2nncn2n1 | 4.7%[88.5 µM] | . | . | ? | ? | . | . | . | .
O=C(NC1CCN(c2ccnc3ccnn23)CC1)C1CCCC1 | i | . | . | -9.6%[138 µM] | -18.2%[172 µM] | . | . | . | .
COc1ccc(S(=O)(=O)N[C@H]2C[C@@H](c3nc(-c4ccc(OC(F)(F)F)cc4)no3)N(C)C2)cc1 | ? | 11.2µM* | i | ? | ? | 21.7µM* | 21.7µM* | -13.4% | 17.2µM*
O=C(c1ccc(Cl)cc1)N1CCC2(CC1)C(=O)NCN2CCc1ccccc1 | 3.8% | . | . | -7.6% | -15.6% | . | . | . | .
Cc1ccc([S+](=O)([O-])N2CCc3nc(C(C)C)nc(-c4ccc(O)cc4)c3C2)cc1 | 2.9% | . | . | -23.7% | ? | . | . | . | .
COc1cccc(C(CC(=O)NCc2ccc3c(c2)OCO3)c2c[nH]c3ccccc23)c1OC (stereo unspecified) | i | -0.2% | i | ? | ? | . | . | . | .
Cc1ccccc1CN1CC[C@@H]2OCC(=O)N(C(C)C)[C@H]2CC1 | -11.3%[88.5 µM] | 7.94µM* | i | -23.8%[138 µM] | ? | 7.89µM* | 12.5µM* | 3.0%[86.2 µM] | 6.27µM*
O=C(Nc1ccc2c(N3CCOCC3)ncnc2c1)c1ccco1 | i | 1.7% | i | -27.7% | ? | . | . | . | .
Cc1ccc(C(=O)Nc2ccc3ncnc(N4CCCC4)c3c2)s1 | i | 1.9% | i | -17.5% | 3.6% | . | . | . | .
Cc1ccc([S+](=O)([O-])N2CCCC(C(=O)N3CCC(c4nc5ncccc5[nH]4)C3)C2)cc1 (stereo unspecified) | i | . | . | -28.1% | ? | . | . | . | .
CN(Cc1nc(-c2ccccc2)no1)CC1(O)CNCCOC1 (stereo unspecified) | 4.0% | 3.7% | i | -11.9% | -11.8% | . | . | . | .
COC1CN(C(=O)Nc2cccc(C#N)c2)CCC(=O)N(C)c2ccccc21 (stereo unspecified) | -1.4%[27.3 µM] | . | . | ? | -16.1%[57.5 µM] | . | . | . | .
Cc1ccc(C)c(CNC(=O)[C@@H]2CN(S(C)(=O)=O)C[C@H]2c2ccncc2)c1 | -0.4% | . | . | -23.0% | -5.3% | . | . | . | .
COc1cccc(-c2noc(CC3CCN(C(=O)c4ccc(N(C)C)cc4)CC3)n2)c1 | 0.4% | 10µM* | i | -16.8% | ? | 13.7µM* | 15.3µM* | -18.5% | 10.9µM*
CCc1ccc(N2CC(c3noc(-c4ccc(OC)cc4OC)n3)CC2=O)cc1 (stereo unspecified) | i | -23.3% | i | ? | ? | . | . | . | .
O=C(CCCc1ccccc1)N1CCC(Cc2nc(-c3ccc(F)cc3)no2)CC1 | i | 7.94µM* | i | ? | ? | 10.9µM* | 12.2µM* | 3.1% | 10.9µM*
SMILES | GPT2 inhibitor | hNpr1 antagonist | FLuc inh | 3T3 cytotox | HEK293 tox | NPR1 antag cnf | Npr2 selectivity | FLuc inh counter | GloSensor ctrl
O=[S+]1([O-])NC2(CCN(Cc3ccc(OC(F)(F)F)cc3)C2)CNc2ccccc21 (stereo unspecified) | i | ? | i | ? | 50.1µM* | 9.68µM* | 12.2µM* | 0.3% | 10.9µM*
O=C(Nc1ccc(F)cc1)C1CCN(c2cc(C(F)(F)F)ncn2)CC1 | i | ? | i | -32.7% | -30.4% | 21.7µM* | ? | -0.5% | 24.3µM*
CCc1ccccc1NC(=O)C1CN(S(=O)(=O)c2cccnc2)CC12CCCCC2 (stereo unspecified) | 0.1% | -5.4% | i | -20.8% | ? | . | . | . | .
COc1cc(F)ccc1CN1CCCCC12Cc1ccccc1CNC2=O (stereo unspecified) | -12.9% | . | . | -10.6% | ? | . | . | . | .
CCOc1ccccc1C1NC(=O)N(CC(=O)Nc2ccc(C)c(Cl)c2)C2=C1C(=O)OC2 (stereo unspecified) | -1.0% | -22.1% | ? | ? | ? | . | . | . | .
COc1ccc(CN2CCc3nc(C(=O)NCc4ccncc4)oc3CC2)cc1 | -9.4%[88.5 µM] | ? | i | ? | ? | . | . | . | .
O=C1CCN(Cc2ccc(C(F)(F)F)cc2)CCCC(c2nc(-c3cccnc3)no2)CCN1 (stereo unspecified) | -7.2% | 8.91µM* | i | ? | 44.7µM* | 17.2µM* | 17.2µM* | 2.3% | 15.3µM*
